# ± gives the standard deviation of the averaged measurements.
# Tested on: Renilla luciferase (RLuc)
# Assay: residual bioluminescent signal relative to negative control without GSH; higher = less interference (more residual luciferase signal)
# Conditions: screening conditions buffer
# Method: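 Selected metal salts at 3-4 concentrations tested on purified FLuc, NLuc or RLuc in screening buffer with 0, 0.2 or 2 mM glutathione added; 10 min enzyme pre-incubation at RT, luminescence 10 min after substrate. Signal normalised to negative control without GSH (% N_VALUE); triplicate wells.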
# [1] = metal salt concentration 1 mM, glutathione 0 mM
# [2] = metal salt concentration 1 mM, glutathione 0.2 mM
# [3] = metal salt concentration 1 mM, glutathione 2 mM
Compound,"residual bioluminescent signal (metal salt concentration 0.005 mM, glutathione 0 mM)","residual bioluminescent signal (metal salt concentration 0.005 mM, glutathione 0.2 mM)","residual bioluminescent signal (metal salt concentration 0.005 mM, glutathione 2 mM)","residual bioluminescent signal (metal salt concentration 0.536 mM, glutathione 0 mM)","residual bioluminescent signal (metal salt concentration 0.536 mM, glutathione 0.2 mM)","residual bioluminescent signal (metal salt concentration 0.536 mM, glutathione 2 mM)",residual bioluminescent signal [1],residual bioluminescent signal [2],residual bioluminescent signal [3],"residual bioluminescent signal (metal salt concentration 5 mM, glutathione 0 mM)","residual bioluminescent signal (metal salt concentration 5 mM, glutathione 0.2 mM)","residual bioluminescent signal (metal salt concentration 5 mM, glutathione 2 mM)","residual bioluminescent signal (metal salt concentration 0.02 mM, glutathione 0 mM)","residual bioluminescent signal (metal salt concentration 0.02 mM, glutathione 0.2 mM)","residual bioluminescent signal (metal salt concentration 0.02 mM, glutathione 2 mM)","residual bioluminescent signal (metal salt concentration 0.118 mM, glutathione 0 mM)","residual bioluminescent signal (metal salt concentration 0.118 mM, glutathione 0.2 mM)","residual bioluminescent signal (metal salt concentration 0.118 mM, glutathione 2 mM)","residual bioluminescent signal (metal salt concentration 0.5 mM, glutathione 0 mM)","residual bioluminescent signal (metal salt concentration 0.5 mM, glutathione 0.2 mM)","residual bioluminescent signal (metal salt concentration 0.5 mM, glutathione 2 mM)"
[Cl][Fe]([Cl])[Cl] [iron(III) chloride],115 ± 9.3%,116 ± 14%,161 ± 26%,36.6 ± 8%,53 ± 4.8%,101 ± 13%,33.4 ± 2%,39.3 ± 5.5%,48.9 ± 13%,2.29 ± 1.6%,0.915 ± 0.4%,2.06 ± 1.4%,–,–,–,–,–,–,–,–,–
[Cl][Fe][Cl] [iron(II) chloride],–,–,–,–,–,–,12.3 ± 4.2%,18.7 ± 10%,32 ± 11%,–,–,–,86.2 ± 14%,91.9 ± 18%,122 ± 5.5%,47.6 ± 13%,56.5 ± 11%,75.7 ± 7.6%,16.5 ± 3.1%,22.9 ± 4.2%,31.1 ± 5.1%

# Source: the supplement of paper PMC11628255, “Interference of metal ions on the bioluminescent signal of firefly, Renilla, and NanoLuc luciferases in high-throughput screening assays” (Frontiers in Chemistry, 2024)
